# Screening results (PubChem)
# Rows were chosen to be rich in hits. Some 0.5% of all compounds tested hit in one or more screens of this group.
# AddAB inh = growth inhibition of E. coli expressing H. pylori AddAB, primary screen, AddAB inhibitor project, absorbance; 330,000 tested, 0.29% active; inhibition, % at 11.9 µM; in the data active means inhibition above about 12%;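 further: 0% = vehicle wells of infected cells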
# phage Ecoli inh = growth loss of phage-infected E. coli, primary screen, RecBCD inhibitor project, absorbance, with phage, HTS; inhibition, % at 11.9 µM; 360,000 tested, 0.26% active; AID 651602, 2012; in the data active means inhibition above about 11%
# E coli growth-1 = E. coli V3065 growth inhibition, primary screen, counter-screen for AddAB inhibitor project, absorbance, OD600. 18 h. inhibition, % at 11.9 µM. 330,000 tested, 0.27% active. AID 449728, 2010;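 active means inhibition above the campaign's mean inhibition across all tested compounds plus 3 SD, cut at about 9.9% in these data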;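 further: uninfected addAB+ strain grown without phage in ampicillin broth; 0% = DMSO wells and 100% = ciprofloxacin 0.95 µg/ml wells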
# E coli growth-2 = E. coli growth inhibition, primary screen, OD600 | Escherichia coli growth, 23 h; active compounds read low | OD600 absorbance (test concentration not listed) | 330,000 tested, 0.21% active | AID 1053175, 2014;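 active means OD600 absorbance below the run mean of sample wells minus 3.6 SD, in any replicate, cut at about 0.56 in these data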
# Tat export inh = E. coli Tat export inhibitors, primary screen, MC4100, TorA-mCherry reporter, fluorescence, single point. inhibition, % at 10 µM. 340,000 tested, 0.036% active;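 active means mean replicate inhibition at least 50% and at least half of replicates individually reaching 50%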;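 further: exported cargo escapes ClpAP degradation while cytoplasmic cargo is degraded and loses fluorescence; 0% = median of neutral control wells and 100% = median of NaSCN control wells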
# AddAB confirm = growth loss of phage-infected E. coli expressing H. pylori AddAB, confirmation, AddAB inhibitor project, absorbance, E. coli V3065, T4 phage, triplicate; shares compounds with AddAB inh; OD; T4 phage with gene 2 nonsense mutations; inhibition, % at 11.9 µM; 880 tested, 64% active;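 active means mean inhibition above a set limit taken from the earlier primary screen, cut at about 13% in these data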;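 further: higher means less bacterial growth since AddAB block lets phage replicate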
# RecBCD counter = growth loss of RecBCD+ E. coli with mutant T4 phage, counter-screen for AddAB inhibitor project, absorbance, V66 E. coli | 880 tested, 73% active | inhibition, % at 11.9 µM | OD growth | shares compounds with AddAB inh | AID 488955, 2010;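 active means mean inhibition above the mean of solvent-only control wells plus 3 SD, cut at about 4% in these data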;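 further: optical density read after an 18 h incubation at 37 °C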
# Bact viability = bacterial viability inhibition counter-screen, confirmation, counter-screen for AddAB inhibitor project, absorbance; absorbance (AddAB counterscreen); inhibition, % at 11.9 µM; shares compounds with AddAB inh; AID 488956, 2010; 880 tested, 35% active; in the data active means inhibition above about 25%
# RecBCD conf = growth loss of phage-infected RecBCD+ E. coli, confirmation, RecBCD inhibitor project, absorbance, E. coli V66, T4 gene 2 phage; 890 tested, 45% active; shares compounds with phage Ecoli inh; AID 651982, 2013; inhibition, % at 11.9 µM; E. coli V66 + T4 2- phage, growth OD;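 active means mean inhibition over triplicates exceeding the hit threshold derived in the original primary screen, cut at about 11% in these data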
# Ecoli viability = E. coli viability inhibition, counter-screen for RecBCD inhibitor project, absorbance, high throughput; absorbance (OD) growth; 890 tested, 29% active; shares compounds with phage Ecoli inh; inhibition, % at 11.9 µM; in the data active means inhibition above about 20%;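 further: E. coli strain V66 grown with compound alone and no phage infection; 0% = bacteria with DMSO vehicle only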
# AddAB phage OD = growth loss of phage-infected AddAB-carrying E. coli, confirmation, counter-screen for RecBCD inhibitor project, absorbance, E. coli V3065, T4 phage | shares compounds with phage Ecoli inh | E. coli expressing H. pylori AddAB + T4 phage, OD growth; gene 2 mutant T4, recBCD-deleted host | inhibition, % at 11.9 µM | 890 tested, 45% active | AID 651984, 2013;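 active means mean inhibition above the solvent-only control wells' mean plus 3 SD, cut at about 22% in these data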;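 further: higher means less bacterial growth from phage killing when AddAB is blocked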
# * hit, by the source's call; . = no result given.
SMILES,AddAB inh,phage Ecoli inh,E coli growth-1,E coli growth-2,Tat export inh,AddAB confirm,RecBCD counter,Bact viability,RecBCD conf,Ecoli viability,AddAB phage OD
C=C1c2cccc(O)c2C(=O)C2C(=O)[C@]3(O)C(=O)C(C(N)=O)C(=O)[C@@H](N(C)C)[C@@H]3[C@@H](O)[C@H]12 (some centres not stated),100*,99*,102*,.,145*,101*,101*,99*,103*,105*,104*
CN1CCN(C(c2ccc(C(F)(F)F)cc2)c2ccc3cccnc3c2O)CC1 (configuration not stated),17*,17*,27*,.,.,12,9.7*,7,4,4,7
CC1CCc2c(N3CCC(O)CC3)c(F)cc3c(=O)c(C(=O)O)cn1c23 (configuration not stated),101*,103*,102*,0.059*,60*,96*,99*,97*,102*,103*,103*
Cc1noc(C)c1COC(=O)c1cc(S(=O)(=O)N2CCOCC2)ccc1Cl,-4,3,2,0.68,22,.,.,.,.,.,.
CS(=O)(=O)c1ccc([C@@H](O)[C@@H](CF)NC(=O)C(Cl)Cl)cc1,84*,85*,85*,.,147*,87*,90*,87*,92*,94*,84*
COc1ccc(N/N=C(/N=Nc2nc(C)cc(=O)[nH]2)c2ccccc2)cc1,19*,22*,20*,.,-17,24*,20*,21,14*,13,19
O=C1c2ccccc2NC(c2ccc(-c3cccc([N+](=O)[O-])c3)o2)N1O (configuration not stated),27*,22*,25*,0.63,-3,21*,20*,17,9,14,12
CC1CCC(=O)N(C(CN=[N+]=[N-])Cc2ccccc2)CC1 (configuration not stated),.,.,.,0.69,.,.,.,.,.,.,.
CC1COC(=O)C(NC(=O)OCC2c3ccccc3-c3ccccc32)CC=CCC(CC(=O)NC(CO)Cc2ccccc2)C(=O)N1 (configuration not stated),.,.,.,0.7,.,.,.,.,.,.,.
O=C(N/N=C/c1c(O)ccc2ccccc12)c1cccc(C(F)(F)F)c1,28*,18*,22*,.,-5,14*,17*,7,8,13,20
Cc1ccc(CSc2nnc(SCC(=O)NN=Cc3c[nH]c4ccccc34)s2)cc1,.,.,.,0.73,.,.,.,.,.,.,.
COc1ccc(C(=O)NNC(=O)c2ccc3ccccc3c2O)cc1,5,3,3,0.69,-8,.,.,.,.,.,.
CC(C)(C)C(=O)NC(=S)Nc1ccc(S(=O)(=O)Nc2nccs2)cc1,3,5,-1,0.65,-2,.,.,.,.,.,.
O=C1CCC(=O)N(O)CCCCCNC(=O)CCC(=O)N(O)CCCCNC(=O)CCC(=O)N(O)CCCCCN1,31*,22*,28*,0.67,-5,26*,23*,13,16*,20*,21
CCCC(=O)NC(c1cccs1)c1cc(Cl)c2cccnc2c1O (configuration not stated),27*,21*,29*,0.7,2,23*,20*,20,11*,14,19
C=C(C)CNC(=S)NN=Cc1c(F)cccc1F,.,.,.,0.7,.,.,.,.,.,.,.
CCCCOc1ccc(C=CC(=O)OCC(=O)c2c(N)n(C)c(=O)n(C)c2=O)cc1OCC,.,.,.,0.66,.,.,.,.,.,.,.
